Granule exo inh = blocks lytic granule exocytosis. TALL-104 LAMP-1 surface exposure, flow cytometry; cells stimulated with thapsigargin and PMA. inhibition, % at 10 µM. hit rate 0.66% among 360,000. AID 651702;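 active means inhibition above about 55%, limit read from the data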
NOD2 RIPK2 PPI = NOD2-RIPK2 protein interaction inhibition; O43353; CHO BLA complementation NOD2-RIPK2, CCF4 ratio; inhibition, % at 4.98 µM; hit rate 0.38% among 360,000; AID 624267; in the data active means inhibition above about 21%
B2AR ag = human beta-2 adrenergic receptor agonism by FAP; P07550; Am2.2-beta2AR cells, FAP receptor internalization, flow cytometry; response, % (no concentration beside the values); hit rate 0.43% among 340,000; AID 504454;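 active means response above a set limit, near 3 SD of response in nonfluorescent compounds, cut at about 42% in these data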
ABHD5 PLIN5 PPI = inhibitors of human ABHD5-perilipin-5 interaction; Q00G26+Q8WTS1; Split G. princeps luciferase complementation, luminescence, 4 h; inhibition, % at 4 µM; hit rate 0.78% among 360,000; AID 602281;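 active means inhibition above the mean inhibition across every tested compound plus 3 SD, cut at about 22% in these data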
TLR4-MyD88 BLA = blocks binding of human TLR4 to MyD88; hit rate 0.18% among 200,000; inhibition, % at 8.4 µM; HeLa CL3-4 TLR4/MyD88 BLA complementation, FRET ratio; O00206+Q99836; in the data active means inhibition above about 25%
TLR9-MyD88 inh = inhibitors of human TLR9-MyD88 binding; Q9NR96+Q99836; CHO BLA complementation TLR9-MyD88, CCF4 FRET ratio; inhibition, % at 4.98 µM; hit rate 0.21% among 340,000;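 active means inhibition above the mean over all tested compounds plus 3 SD, cut at about 21% in these data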
ABHD5-PLIN5 conf = ABHD5-PLIN5 interaction inhibition, confirmed; shares compounds with ABHD5 PLIN5 PPI; biochemical ABHD5-PLIN5 interaction, luminescence; inhibition, % at 4 µM; hit rate 67% among 2,200; AID 651612; in the data active means inhibition above about 23%
HNF4 counter = active in HNF4 split-luciferase counter-screen for ABHD5-PLIN5 inhibitors | hit rate 77% among 2,200 | shares compounds with ABHD5 PLIN5 PPI | AID 651674 | inhibition, % at 4 µM | HNF4 dimerization, luminescence, biochemical;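 active means mean inhibition across replicate wells exceeding the computed hit threshold, cut at about 13% in these data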;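 further: light from luciferase halves that rejoin when HNF4 fusion proteins dimerize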
Each line names hits and unclear results; the compound was inactive in the other large screens (follow-up assays come after a bar, where shown); ! = a repeat was not active. Compounds with a hit are over-represented: about 2% of the library has one in this group of screens.

CC(=O)OCCNc1cc(SC(C)C)c2nonc2c1[N+](=O)[O-]	none
CCCC(=O)N1CCC1(C)C(=O)Nc1ccc(-n2cccc2)cc1 (configuration not stated)	none (no result: B2AR ag, TLR4-MyD88 BLA, TLR9-MyD88 inh)
Nc1nc2cc(Cl)c(Br)cc2o1	none (no result: TLR4-MyD88 BLA)
CCOC(=O)CNC(c1ccccc1)c1cc(Br)ccc1NC(=O)CCN1CCOCC1 (configuration not stated)	ABHD5 PLIN5 PPI 24 | ABHD5-PLIN5 conf inactive | HNF4 counter 39
O=C(NCCCN1CCOCC1)c1ccccc1	none
Cc1ccc(-c2nc(SC(C)C(=O)NC3CC3)n[nH]2)cc1 (configuration not stated)	none (no result: B2AR ag, TLR4-MyD88 BLA)
NC(=S)NN=C1CSSC1	none (no result: B2AR ag, TLR4-MyD88 BLA)
CC(C)C[C@@H](CN)NC(=O)c1nc[nH]c1C(=O)N[C@@H](C)C(=O)CNC[C@H](C)NC(=O)c1nc[nH]c1C(=O)N[C@@H](C)C(=O)O	none (no result: TLR4-MyD88 BLA)
CC(C)(C)NC(=O)C(c1ccc(C#N)cc1)n1c(=O)c(-c2ccco2)nc2ccccc21 (configuration not stated)	ABHD5 PLIN5 PPI 75 (no result: B2AR ag, TLR4-MyD88 BLA, TLR9-MyD88 inh) | ABHD5-PLIN5 conf 77 | HNF4 counter 26
Cc1cccc(C)c1NC(=O)C(c1ccccc1F)n1c(=O)c(-c2ccco2)nc2ccccc21 (configuration not stated)	ABHD5 PLIN5 PPI 86 (no result: B2AR ag, TLR4-MyD88 BLA, TLR9-MyD88 inh) | ABHD5-PLIN5 conf 76 | HNF4 counter 28
CC(C)(C)NC(=O)C(c1ccc(-c2ccccc2)cc1)n1c(=O)c(-c2ccco2)nc2ccccc21 (configuration not stated)	ABHD5 PLIN5 PPI 73 (no result: B2AR ag, TLR4-MyD88 BLA, TLR9-MyD88 inh) | ABHD5-PLIN5 conf 94 | HNF4 counter 28
O=c1oc2c(CN3CCCCC3)c(O)ccc2cc1-c1nc2ccccc2[nH]1	none (no result: TLR4-MyD88 BLA)
O=C(O)CC(O)(CC(=O)O)C(=O)O	ABHD5 PLIN5 PPI 23 (no result: TLR4-MyD88 BLA) | ABHD5-PLIN5 conf 80 | HNF4 counter 23
O=C(CCCC(=O)c1ccc(O)cc1)c1ccc(O)cc1	none (no result: TLR4-MyD88 BLA)
Cc1cccc(/C=C(\c2nc3ccccc3[nH]2)S(=O)(=O)c2ccccc2)c1	ABHD5 PLIN5 PPI 42 | ABHD5-PLIN5 conf 84 | HNF4 counter 68
CCOC(=O)C1CCCN(C(=O)c2cc(Nc3ccc(OC)cc3)nc3ccccc23)C1 (configuration not stated)	ABHD5 PLIN5 PPI 29 | ABHD5-PLIN5 conf 42
CC(C)(C)NC(=O)C(c1cccc2ccccc12)n1c(=O)c(-c2ccco2)nc2ccccc21 (configuration not stated)	ABHD5 PLIN5 PPI 67.3 (no result: B2AR ag, TLR4-MyD88 BLA, TLR9-MyD88 inh) | ABHD5-PLIN5 conf 68.8 | HNF4 counter 13.3
CCCCn1nnnc1C1(C)CCC(=O)N1CCc1ccc(OC)c(OC)c1 (configuration not stated)	none (no result: B2AR ag, TLR4-MyD88 BLA, TLR9-MyD88 inh)
O=C(O)c1ccccc1-c1c2cc(I)c(=O)c(I)c-2oc2c(I)c(O)c(I)cc12	ABHD5 PLIN5 PPI 30! (no result: TLR4-MyD88 BLA) | ABHD5-PLIN5 conf inactive | HNF4 counter inactive
CCCCCc1cc(=O)oc2c(C(CCN(CC)CC)c3cc(OC)c(OC)c(OC)c3)c(OC)cc(OC)c12 (configuration not stated)	B2AR ag 44.5, ABHD5 PLIN5 PPI 27.2 (no result: TLR4-MyD88 BLA) | ABHD5-PLIN5 conf inactive | HNF4 counter inactive
CC(C)(C(=O)N[C@H](CO)c1ccccc1)C(=O)N[C@H](CO)c1ccccc1	none (no result: TLR4-MyD88 BLA)
CCOC(=O)C1CC2=C(CC(C)(C)CC2=O)N(CCOC)C1=O (configuration not stated)	none (no result: TLR4-MyD88 BLA)
COC(=O)[C@@]12C[C@@H](CC(=O)NCc3ccccc3)C(=O)N(Cc3ccc4c(c3)OCO4)C1=CCC(C)(C)C2	none (no result: B2AR ag, TLR4-MyD88 BLA, TLR9-MyD88 inh)
O=C(CCN1CCCCCC1)c1ccccc1	none
COC(=O)C1CCN(c2cc(=O)n(-c3ccc(OC)cc3)c(=O)[nH]2)CC1	ABHD5 PLIN5 PPI 24 | ABHD5-PLIN5 conf inactive | HNF4 counter inactive
COc1ccc(-c2cc(=O)n(CCC#N)[nH]2)cc1	ABHD5 PLIN5 PPI 26 | ABHD5-PLIN5 conf inactive | HNF4 counter inactive
COc1cccc(/C=C/C(=O)c2ccc(NC3=NCCCS3)cc2)c1	ABHD5 PLIN5 PPI 45 | ABHD5-PLIN5 conf 74 | HNF4 counter 63

Screens as filed in PubChem.
